Percent Effect data for eight molecules are collected here from ChEMBL document CHEMBL3988442, “University of Dundee, Small-Polar-MMV Screening Library” (2021).

For some of these results: Entries with a potency or affinity are not part of this list.

What all share (set-up): scale not given: direction of the effect not stated beside the values
The target of assay [1] is Protein translocase subunit SecA (Escherichia coli (strain K12)) (UniProt P10408). The assay is described as follows: Assay to Identify E. coli SecA ATPase Inhibitors. The class given is functional. Conditions: 30 µM.
Assay [2] addresses T1, Ubiquitin-activating enzyme e1, putative (Leishmania donovani (strain BPK282A1)) (UniProt E9BSI1).
T1 sequence (whole entry): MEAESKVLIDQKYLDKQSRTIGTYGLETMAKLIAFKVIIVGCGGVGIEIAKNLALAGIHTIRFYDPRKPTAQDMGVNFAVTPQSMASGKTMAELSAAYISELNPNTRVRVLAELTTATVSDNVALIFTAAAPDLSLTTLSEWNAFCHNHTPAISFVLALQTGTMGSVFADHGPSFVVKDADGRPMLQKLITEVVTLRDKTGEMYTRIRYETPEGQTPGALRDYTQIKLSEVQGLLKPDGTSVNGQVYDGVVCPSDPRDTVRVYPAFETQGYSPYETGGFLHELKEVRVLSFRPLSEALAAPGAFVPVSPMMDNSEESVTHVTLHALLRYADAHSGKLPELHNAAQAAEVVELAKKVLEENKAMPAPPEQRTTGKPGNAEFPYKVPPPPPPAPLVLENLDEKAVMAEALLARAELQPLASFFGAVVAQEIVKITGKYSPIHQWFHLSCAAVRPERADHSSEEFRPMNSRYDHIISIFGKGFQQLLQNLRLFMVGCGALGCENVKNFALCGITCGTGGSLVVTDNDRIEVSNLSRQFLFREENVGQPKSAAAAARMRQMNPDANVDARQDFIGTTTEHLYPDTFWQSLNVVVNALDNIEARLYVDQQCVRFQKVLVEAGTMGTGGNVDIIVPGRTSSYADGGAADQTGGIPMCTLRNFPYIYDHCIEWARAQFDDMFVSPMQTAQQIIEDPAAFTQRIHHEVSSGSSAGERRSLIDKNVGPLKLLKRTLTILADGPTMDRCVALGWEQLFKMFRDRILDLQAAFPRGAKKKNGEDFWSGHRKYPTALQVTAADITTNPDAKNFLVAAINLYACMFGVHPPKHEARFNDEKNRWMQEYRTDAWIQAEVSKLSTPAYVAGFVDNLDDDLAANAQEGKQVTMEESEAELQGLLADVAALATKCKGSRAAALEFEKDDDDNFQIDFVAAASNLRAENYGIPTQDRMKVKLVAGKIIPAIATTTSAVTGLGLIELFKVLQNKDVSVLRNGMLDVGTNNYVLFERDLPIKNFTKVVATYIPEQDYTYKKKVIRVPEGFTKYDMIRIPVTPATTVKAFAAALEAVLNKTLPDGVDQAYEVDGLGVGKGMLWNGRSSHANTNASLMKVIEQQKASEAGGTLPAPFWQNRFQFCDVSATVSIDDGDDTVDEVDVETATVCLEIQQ
The assay is described as follows: Leishmania donovani Ubiquitin Activating Enzyme (LdE1). It is filed as functional. To be noted: 30 µM.

In assay [3] the target is AMP-activated protein kinase, AMPK (Homo sapiens) (UniProt P54646+O43741+P54619+Q9UGJ0+Q9Y478+Q13131+Q9UGI9). The assay is described as follows: AMP-dependent Kinase enzyme assay. An in vitro enzyme assay that detects ADP turnover that is directly proportional to AMPK activity. This uses naive AMPK that is activated during the assay with MK-8722. The class given is functional. Conditions: 30 µM.

In assay [4] the target is Sialic acid-binding Ig-like lectin 9 (Homo sapiens) (UniProt Q9Y336). The assay is described as follows: Hs-Siglec9 ALPHAscreen SOP 20170721. Conditions: 10 µM. Background: Bead proximity is the source of the signal in Alpha formats.
The next assay relates to Trypanosoma cruzi. The assay is described as follows: Trypanosoma cruzi phosphomannomutase and mannose-1-phosphate guanylyltransferase assay. The class given is functional. Conditions: 10 µM.
Assay [5] deals with T2, Arginase-2, mitochondrial (Homo sapiens) (UniProt P78540).
T2 sequence (whole entry): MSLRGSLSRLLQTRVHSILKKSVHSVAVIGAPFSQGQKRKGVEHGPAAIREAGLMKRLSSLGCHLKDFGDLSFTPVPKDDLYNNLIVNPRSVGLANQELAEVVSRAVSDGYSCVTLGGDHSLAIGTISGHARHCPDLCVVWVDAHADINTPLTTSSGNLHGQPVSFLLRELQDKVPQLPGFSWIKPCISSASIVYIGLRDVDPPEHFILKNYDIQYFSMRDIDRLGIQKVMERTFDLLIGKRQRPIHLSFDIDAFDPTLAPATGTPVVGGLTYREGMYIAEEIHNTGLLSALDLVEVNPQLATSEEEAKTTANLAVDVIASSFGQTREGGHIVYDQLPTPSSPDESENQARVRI
The assay is described as follows: in vitro enzyme assay to detect the production of urea directly proportional to the activity of Arginase II. Also: in the data most compounds retested in dose-response had high values. The class given is functional. To be noted: 33.3 µM.

Assay [6] has as its target T3, Proteasome subunit beta (Trypanosoma cruzi) (UniProt O96673).
T3 sequence (whole entry): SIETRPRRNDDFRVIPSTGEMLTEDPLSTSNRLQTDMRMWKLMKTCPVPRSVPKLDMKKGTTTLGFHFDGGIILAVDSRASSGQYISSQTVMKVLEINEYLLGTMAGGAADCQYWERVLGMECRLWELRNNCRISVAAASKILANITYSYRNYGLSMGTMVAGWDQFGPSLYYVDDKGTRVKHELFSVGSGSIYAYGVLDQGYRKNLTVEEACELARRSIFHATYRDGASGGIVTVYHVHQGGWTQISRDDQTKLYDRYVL
The assay is described as follows: Trypanosoma cruzi proteasome chymotrypsin-like activity (TcProtChymo) assay. Also: in the data most compounds retested in dose-response had high values. It is filed as functional. To be noted: 9.37 µM.

The species entered for the next assay is Homo sapiens. The assay is described as follows: To identify inhibition of the IFN signalling (Jak-Stat) pathway via expression of an eGFP reporter gene under the control of an IFN-stimulated response element (ISRE) containing MxA promoter. It is filed as functional. To be noted: 30 µM. A general note: A reporter such as luciferase makes a cellular process visible.

The target of assay [7] is T4, Tyrosyl-tRNA synthetase, putative (Trypanosoma cruzi (strain CL Brener)) (UniProt Q4DSP6).
T4 sequence (whole entry): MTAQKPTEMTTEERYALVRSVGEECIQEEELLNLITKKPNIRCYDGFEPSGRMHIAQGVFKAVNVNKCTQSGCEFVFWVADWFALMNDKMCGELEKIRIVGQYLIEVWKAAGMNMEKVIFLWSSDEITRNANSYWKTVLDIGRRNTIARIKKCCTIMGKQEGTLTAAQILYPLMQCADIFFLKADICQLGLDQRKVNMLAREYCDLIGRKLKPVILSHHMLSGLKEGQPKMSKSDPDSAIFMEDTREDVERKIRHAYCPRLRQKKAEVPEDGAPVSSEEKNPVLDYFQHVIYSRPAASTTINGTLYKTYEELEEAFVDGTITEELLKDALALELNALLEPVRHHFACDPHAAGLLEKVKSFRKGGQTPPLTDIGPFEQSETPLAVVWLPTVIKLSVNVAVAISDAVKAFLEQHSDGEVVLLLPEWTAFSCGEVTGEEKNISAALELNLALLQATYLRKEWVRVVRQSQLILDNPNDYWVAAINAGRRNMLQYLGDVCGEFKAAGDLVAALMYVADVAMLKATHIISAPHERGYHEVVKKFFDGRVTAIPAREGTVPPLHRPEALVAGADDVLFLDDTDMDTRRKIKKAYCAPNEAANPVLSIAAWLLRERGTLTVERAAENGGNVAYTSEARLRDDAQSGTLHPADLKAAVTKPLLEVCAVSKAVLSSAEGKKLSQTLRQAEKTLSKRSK
The assay is described as follows: Trypanosoma cruzi tyrosyl tRNA synthetase (TcYRS) _High Tyrosine SOP. Also: in the data most compounds retested in dose-response had high values. The class given is functional. Conditions: 30 µM.

The target in assay [8] is T4, Tyrosyl-tRNA synthetase, putative (Trypanosoma cruzi (strain CL Brener)). The assay is described as follows: Trypanosoma cruzi tyrosyl tRNA synthetase (TcYRS) SOP. The class given is functional. Conditions: 30 µM.
The target of assay [9] is Chromo domain-containing protein 1 (Saccharomyces cerevisiae (strain ATCC 204508 / S288c) (Baker's yeast)) (UniProt P32657). The assay is described as follows: ScCHD-1 Enzyme Inhibition Assay. Also: in the data most compounds retested in dose-response had high values. It is filed as functional. Conditions: 30 µM.
Chain of Chromo domain-containing protein 1 (Saccharomyces cerevisiae (strain ATCC 204508 / S288c) (Baker's yeast)) (P32657 whole entry, the tested form may be a part): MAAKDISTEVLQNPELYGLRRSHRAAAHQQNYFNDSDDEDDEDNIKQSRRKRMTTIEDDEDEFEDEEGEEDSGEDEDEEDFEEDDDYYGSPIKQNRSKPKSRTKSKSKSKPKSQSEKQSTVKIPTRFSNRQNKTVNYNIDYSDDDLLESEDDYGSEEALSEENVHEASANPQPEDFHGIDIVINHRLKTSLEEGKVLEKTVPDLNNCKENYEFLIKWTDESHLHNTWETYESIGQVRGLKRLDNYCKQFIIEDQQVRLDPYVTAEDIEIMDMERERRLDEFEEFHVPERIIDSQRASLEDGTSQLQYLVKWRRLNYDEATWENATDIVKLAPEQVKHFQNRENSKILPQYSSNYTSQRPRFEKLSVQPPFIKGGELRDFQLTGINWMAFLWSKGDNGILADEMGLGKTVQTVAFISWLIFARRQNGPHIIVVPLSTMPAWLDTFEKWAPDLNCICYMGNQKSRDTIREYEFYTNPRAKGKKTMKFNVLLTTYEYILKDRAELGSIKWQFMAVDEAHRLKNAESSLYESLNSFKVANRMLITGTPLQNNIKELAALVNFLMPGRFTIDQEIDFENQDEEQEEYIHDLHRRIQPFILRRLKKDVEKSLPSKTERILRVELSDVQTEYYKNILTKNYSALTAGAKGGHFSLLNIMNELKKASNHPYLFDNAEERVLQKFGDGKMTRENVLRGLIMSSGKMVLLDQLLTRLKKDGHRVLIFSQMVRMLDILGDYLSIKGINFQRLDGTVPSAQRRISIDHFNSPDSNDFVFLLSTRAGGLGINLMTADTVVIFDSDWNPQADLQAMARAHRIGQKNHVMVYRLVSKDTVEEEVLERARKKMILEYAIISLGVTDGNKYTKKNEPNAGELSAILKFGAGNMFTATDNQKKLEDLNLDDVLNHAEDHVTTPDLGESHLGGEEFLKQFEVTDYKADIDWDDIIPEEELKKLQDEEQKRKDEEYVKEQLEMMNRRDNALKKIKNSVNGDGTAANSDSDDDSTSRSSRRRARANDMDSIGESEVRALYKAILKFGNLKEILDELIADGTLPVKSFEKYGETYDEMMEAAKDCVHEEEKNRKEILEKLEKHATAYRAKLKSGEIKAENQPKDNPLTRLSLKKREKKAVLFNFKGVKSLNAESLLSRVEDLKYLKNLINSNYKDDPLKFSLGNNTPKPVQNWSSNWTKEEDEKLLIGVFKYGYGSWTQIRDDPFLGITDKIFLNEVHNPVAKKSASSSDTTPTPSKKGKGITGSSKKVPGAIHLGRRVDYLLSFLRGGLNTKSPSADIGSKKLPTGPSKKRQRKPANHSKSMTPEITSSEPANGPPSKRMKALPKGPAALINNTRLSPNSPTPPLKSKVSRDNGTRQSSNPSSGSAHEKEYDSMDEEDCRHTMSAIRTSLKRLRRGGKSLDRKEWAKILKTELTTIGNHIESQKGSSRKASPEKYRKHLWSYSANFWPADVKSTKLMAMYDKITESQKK

Chain of Sialic acid-binding Ig-like lectin 9 (Homo sapiens) (Q9Y336 whole entry): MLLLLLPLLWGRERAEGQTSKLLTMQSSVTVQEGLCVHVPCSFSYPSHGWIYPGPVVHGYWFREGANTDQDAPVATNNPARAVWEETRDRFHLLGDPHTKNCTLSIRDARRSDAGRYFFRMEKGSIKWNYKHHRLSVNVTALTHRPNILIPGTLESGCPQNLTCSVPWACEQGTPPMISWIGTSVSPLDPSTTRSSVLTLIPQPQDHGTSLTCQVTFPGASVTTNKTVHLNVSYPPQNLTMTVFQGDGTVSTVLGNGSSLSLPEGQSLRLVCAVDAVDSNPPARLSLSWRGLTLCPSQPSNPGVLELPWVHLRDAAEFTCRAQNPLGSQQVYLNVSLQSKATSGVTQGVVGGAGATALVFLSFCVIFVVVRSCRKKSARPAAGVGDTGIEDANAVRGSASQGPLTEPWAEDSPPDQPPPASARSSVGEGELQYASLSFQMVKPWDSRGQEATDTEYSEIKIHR
Chain of Protein translocase subunit SecA (Escherichia coli (strain K12)) (P10408 whole entry): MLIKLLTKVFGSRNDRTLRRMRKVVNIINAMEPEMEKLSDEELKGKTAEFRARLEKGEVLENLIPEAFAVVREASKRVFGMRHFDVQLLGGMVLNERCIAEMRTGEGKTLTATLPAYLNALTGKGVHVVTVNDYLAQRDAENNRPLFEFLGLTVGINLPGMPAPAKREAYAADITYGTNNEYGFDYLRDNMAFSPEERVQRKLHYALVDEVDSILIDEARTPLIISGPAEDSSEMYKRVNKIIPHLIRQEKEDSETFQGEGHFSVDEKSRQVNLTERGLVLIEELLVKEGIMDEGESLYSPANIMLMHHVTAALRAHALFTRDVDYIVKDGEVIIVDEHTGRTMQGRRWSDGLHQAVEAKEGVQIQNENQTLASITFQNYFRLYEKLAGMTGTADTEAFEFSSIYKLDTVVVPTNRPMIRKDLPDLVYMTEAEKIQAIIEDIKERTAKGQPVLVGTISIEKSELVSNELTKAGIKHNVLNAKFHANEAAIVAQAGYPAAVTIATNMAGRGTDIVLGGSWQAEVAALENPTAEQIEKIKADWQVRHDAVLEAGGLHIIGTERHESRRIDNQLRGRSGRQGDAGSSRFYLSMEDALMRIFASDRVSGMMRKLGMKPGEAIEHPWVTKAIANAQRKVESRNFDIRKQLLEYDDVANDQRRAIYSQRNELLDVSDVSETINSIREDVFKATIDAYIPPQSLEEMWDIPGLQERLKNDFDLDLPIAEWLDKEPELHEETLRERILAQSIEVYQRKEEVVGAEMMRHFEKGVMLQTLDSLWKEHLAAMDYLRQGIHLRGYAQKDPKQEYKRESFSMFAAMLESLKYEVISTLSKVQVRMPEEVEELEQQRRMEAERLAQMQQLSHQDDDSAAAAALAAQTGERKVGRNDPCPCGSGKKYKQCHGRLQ

Turning to `CCOc1ncccc1CNC(=O)N1CCCC1c1cc(C)no1` (stereo not drawn), the Percent Effect in [1] is -3.76%; in assay [2], 8%; in assay [3] it was -5.83%; in assay [4], 0.983%; with Trypanosoma cruzi it was -1.66%; in [5] it was 0.521%. Moreover, the Percent Effect in [6] is 12%; in the assay filed under Homo sapiens, 14.2%; in assay [7], 8.2%; in [8] it was 16.1%; in [9], -6.86%.

In the case of `Cn1cc(N2CCC3(CCN(Cc4nccs4)C3)C2=O)cn1` (stereo not drawn), the Percent Effect in assay [1] is -2.64%; in assay [2], 2.7%; in assay [3], 4.13%; in assay [4], -6.07%; with Trypanosoma cruzi, -4.2%; in assay [5], 0.319%. Besides, the Percent Effect in assay [6] was 16.4%; in the assay listed under Homo sapiens, -1.48%; in assay [7], 4.32%; in [8], 10.3%; in assay [9], -0.716%.

For the molecule `COc1cccc(S(=O)(=O)NC(=O)COC2CCCC2)c1`, the Percent Effect was -1.91% in [1]; 20.8% in assay [2]; 2.89% in assay [3]; 10.4% in assay [4]; 2.06% with Trypanosoma cruzi; 2.85% in [5]. Besides, the Percent Effect in [6] is 10.6%; in the assay listed under Homo sapiens, 3.15%; in [7] it was 8.74%; in [8], 24.4%; in assay [9], -6.86%.

Turning to `Cc1cc(C)n(CC2CCCCN2CC(=O)Nc2nncs2)n1` (stereo not drawn), the Percent Effect in assay [1] was -3.75%; in [2], 8%; in assay [3], -5.11%; in assay [4] it was 15%; in the assay on Trypanosoma cruzi, 7.69%; in assay [5], 14.6%. For the same molecule, the Percent Effect in assay [6] was 0.349%; in the assay listed under Homo sapiens, 13.2%; in [7], 6.01%; in [8], 16.1%; in assay [9] it was -8.51%.

As to `O=C(Nc1ccc(F)cc1)N1C[C@H]2CC[C@@H]1CN(Cc1cccnc1)C2`, the Percent Effect is -3.11% in [1]; 11% in assay [2]; 4.71% in [3]; -2.61% in assay [4]; -2.15% in the assay with Trypanosoma cruzi; 4.54% in assay [5]. The Percent Effect is 13.3% in [6]; 9.03% in the assay filed under Homo sapiens; 10.8% in [7]; 20% in assay [8]; -5.73% in assay [9].

For `COCCN1CCC(N(Cc2noc(C3CC3)n2)C(C)=O)C1` (stereo not drawn), the Percent Effect is -2.54% in assay [1]; 13.5% in assay [2]; -5% in [3]; -6.65% in [4]; -5.11% with Trypanosoma cruzi; -0.924% in assay [5]. Moreover, the Percent Effect is 18.3% in assay [6]; 20.9% in the assay filed under Homo sapiens; 0.99% in assay [7]; 11% in [8]; -8.27% in assay [9].

As to `Cc1oncc1C(=O)N1CCC2(CCN(Cc3ccccn3)C2=O)C1` (stereo not drawn), the Percent Effect in assay [1] was -5.3%; in [2], -2.74%; in assay [3] it was -0.544%; in [4], 4.81%; with Trypanosoma cruzi, -2.78%; in assay [5] it was -3.19%. Also, the Percent Effect in [6] was 8.82%; in the assay filed under Homo sapiens, 15.6%; in [7], 2.08%; in assay [8], 1.24%; in assay [9], -0.071%.

Take `Cc1nc2c(c(NC3CC3)n1)CCN(C(=O)C(C)(C)O)CC2`: the Percent Effect in assay [1] is -2.61%; in [2], 10.8%; in assay [3], 2.64%; in [4], -8.96%; in the assay with Trypanosoma cruzi it was -4.99%; in [5] it was -0.319%. In addition, the Percent Effect is 28% in assay [6]; 23.3% in the assay filed under Homo sapiens; 3.24% in assay [7]; 7.69% in assay [8]; -1.94% in assay [9].
